Results filed as inconclusive are left out. Active and inactive are the calls of the source. Calls follow the shape of the dose curve; as a rule, active = well fitted inhibition curve with a large enough effect; inconclusive = small, poorly fitted or top-dose-only effect; inactive = flat fitted curve, though single readings scatter.

The source of these data is PubChem BioAssay (NCATS).

Holding throughout (test): qHTS profiling for inhibitors of Plasmodium falciparum proliferation (AID 504749); also: nearly all actives have a fitted effect of over 60% in size
What all share (conditions): P. falciparum in erythrocytes, SYBR Green DNA, 72 h; series mostly up to 28.7 µM
(In general: Quantitative high-throughput screening tests each substance at several concentrations.)

The subject of test [1] is CP191. In a few lines: (§1)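 SYBR Green fluorescence of parasite DNA, read after lysis and overnight dark incubation, measured growth over 72 h in erythrocyte culture at 0.3% parasitemia and 2.5% hematocrit. Data normalised to DMSO and 0.29 uM artemisinin, with plate-drift correction.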
For test [2], the system named is CP201. A digest of the protocol: as §1
The test system of test [3] is CP211. A digest of the protocol:
as §1

Test [4] deals with CP217. A digest of the protocol:
as §1

Test [5] relates to CP237. In a few lines:
as §1

Test [6] has as its system CP238. In a few lines:
as §1

Test [7] has as its system CP247. In a few lines: as §1
The subject of test [8] is CP250. A digest of the protocol:
as §1

In test [9] the test system is CP252. A digest of the protocol:
as §1

Test [10] relates to CP256. A digest of the protocol: as §1
In test [11] the test system is CP260. A digest of the protocol: as §1
The subject of test [12] is CP262. In a few lines: as §1
The test system of test [13] is CP265. A digest of the protocol: as §1
Test [14] deals with CP266. In a few lines:
as §1

Test [15] has as its system CP185. In a few lines: as §1
Test [16] relates to CP192. A digest of the protocol:
as §1

Test [17] has as its system CP194. In a few lines: as §1
Test [18] relates to CP215. In a few lines: as §1
Test [19] deals with CP268. A digest of the protocol:
as §1

Test [20] deals with CP269. In a few lines:
as §1
Potency is read from the fitted curve at half-maximal effect.

As to `CN(C)CCC(c1ccccc1)c1ccccn1` (stereo not given), the Potency entry in test [1], in [3], in [4], in test [5] and in test [7] was “inactive” in each case. In addition, the molecule was called inactive in test [2], in [6], in test [8], in test [9], in [10] and in [11]. The molecule was classed as inactive in test [12] and in [14]. For the same molecule, the Potency in test [13] is 12.6 µM (active).
For the molecule `COc1ccccc1N1CCN(CCCNc2cc(=O)n(C)c(=O)n2C)CC1`, the molecule was classed as inactive in test [15], in test [2], in test [6], in test [8], in test [9] and in test [10]. The molecule was classed as inactive in test [11], in [12], in test [14], in test [19] and in test [20]. The Potency result in test [1], in test [16], in [17], in [3], in [18] and in test [4] was “inactive” throughout. The Potency entry in [5], in [7] and in [13] was “inactive” in each case.
For the molecule `CCCNC(=O)NS(=O)(=O)c1ccc(Cl)cc1`, the molecule was called inactive in test [15], in test [2], in [6], in [8], in test [9] and in [10]. For the same molecule, the outcome in [11], in test [12], in [14], in test [19] and in [20] was inactive. Also, the Potency entry in [1], in test [16], in [17], in test [3], in [18] and in test [4] was “inactive” each time. Further, the Potency entry in test [5], in [7] and in test [13] was “inactive” each time.
Regarding `CC/C(=C(\c1ccccc1)c1ccc(OCCN(C)C)cc1)c1ccccc1`, the Potency result in [16] is “inactive”. In test [4], the Potency is 11.2 µM (active). In addition, the molecule was called inactive in test [12] and in test [14].
As for `NCCS`, the result in test [15], in [2], in test [6], in test [8], in [9] and in test [10] was inactive. The molecule was called inactive in test [11], in test [12], in test [14], in test [19] and in test [20]. Moreover, the Potency entry in test [1], in test [16], in test [17], in test [3], in test [18] and in [4] was “inactive” in each case. Also, the Potency entry in test [5], in [7] and in test [13] was “inactive” each time.
Regarding `COCCCCC(=NOCCN)c1ccc(C(F)(F)F)cc1`, in test [16], the Potency result is “inactive”.
For the molecule `CC1(C)O[C@H]2C[C@@H]3[C@H]4CCC5=CC(=O)C=C[C@]5(C)[C@@]4(F)[C@@H](O)C[C@]3(C)[C@]2(C(=O)CO)O1`, the call in test [15], in [2], in [6], in test [8], in test [9] and in test [10] was inactive. For the same molecule, the call in test [11], in test [12], in [19] and in test [20] was inactive. Also, the Potency result in test [1], in test [16], in [17], in test [3], in test [18] and in [4] was “inactive” in each case. In addition, the Potency result in test [5], in test [7] and in [13] was “inactive” each time.
Consider `Cc1cnc(C(=O)O)c[n+]1[O-]`, for which the molecule was called inactive in test [15], in test [2], in test [6], in [8], in test [9] and in test [10]. Further, the call in [12], in [19] and in [20] was inactive. Also, the Potency result in [1], in [16], in test [17], in [3], in test [18] and in test [4] was “inactive” in each case. The Potency entry in [5], in test [7] and in test [13] was “inactive” throughout.
Consider `CC(=O)N[C@@H](CS)C(=O)O`, for which the result in test [15], in test [2], in test [6], in test [8], in test [9] and in test [10] was inactive. For the same molecule, the molecule was called inactive in test [11], in test [12], in test [14], in [19] and in test [20]. The Potency result in [1], in [16], in [17], in test [3], in test [18] and in test [4] was “inactive” throughout. Moreover, the Potency entry in test [5], in test [7] and in test [13] was “inactive” throughout.
As to `O=C(O)Cc1cccc2ccccc12`, the molecule was called inactive in [15], in test [2], in [6], in [8], in test [9] and in test [10]. Besides, the molecule was called inactive in test [11], in test [12], in [14], in [19] and in test [20]. Moreover, the Potency entry in test [1], in test [16], in test [17], in test [3], in test [18] and in test [4] was “inactive” in each case. Moreover, the Potency entry in [5], in test [7] and in test [13] was “inactive” throughout.
Consider `Clc1ccc(Cn2c(CN3CCCC3)nc3ccccc32)cc1`, for which the outcome in test [15], in test [2], in test [6], in test [8], in [9] and in [10] was inactive. Besides, the result in test [12], in [14], in test [19] and in test [20] was inactive. For the same molecule, the Potency entry in [1], in test [16], in [17], in test [3], in test [4] and in test [7] was “inactive” in each case. The Potency result in test [13] is “inactive”.
With `CCN(CC)CCOC(=O)c1ccc(N)cc1`, the result in [15], in [2], in test [6], in [8], in [9] and in test [10] was inactive. Moreover, the molecule was classed as inactive in test [11], in test [12], in test [14], in [19] and in test [20]. Besides, the Potency entry in [1], in [16], in test [17], in test [3], in test [18] and in test [4] was “inactive” each time. For the same molecule, the Potency entry in test [5], in test [7] and in test [13] was “inactive” throughout.
`NC(N)=Nc1nc(CSCC/C(N)=N/S(N)(=O)=O)cs1`: the outcome in [15], in [2], in test [6], in test [8], in [9] and in test [10] was inactive. The result in [11], in test [12], in [14], in test [19] and in test [20] was inactive. Also, the Potency result in [1], in test [16], in test [17], in test [3], in test [18] and in [4] was “inactive” throughout. Also, the Potency result in test [5], in test [7] and in test [13] was “inactive” throughout.
As to `O=C(NCCN1CCOCC1)c1ccc(Cl)cc1`, the molecule was called inactive in [15], in test [2], in [6], in [8], in test [9] and in test [10]. Moreover, the result in [11], in [12], in test [14], in test [19] and in test [20] was inactive. The Potency entry in test [1], in test [16], in test [17], in test [3], in test [18] and in test [4] was “inactive” throughout. Further, the Potency entry in test [5], in test [7] and in test [13] was “inactive” in each case.
Regarding `CCCCCN(C)CCC(O)(P(=O)(O)O)P(=O)(O)O`, the outcome in test [15], in test [2], in test [6], in test [8], in test [9] and in [10] was inactive. In addition, the molecule was called inactive in test [11], in test [12], in test [14], in test [19] and in test [20]. Further, the Potency result in test [1], in test [16], in [17], in [3], in [18] and in test [4] was “inactive” throughout. Moreover, the Potency result in test [5], in [7] and in test [13] was “inactive” each time.
As to `CCN(CC)C(=O)c1ccc(O)c(OC)c1`, the call in test [15], in [2], in [6], in test [8], in test [9] and in [10] was inactive. For the same molecule, the result in [11], in [12], in test [14], in [19] and in [20] was inactive. The Potency entry in test [1], in test [16], in test [17], in [3], in test [18] and in [4] was “inactive” throughout. Moreover, the Potency entry in test [5], in test [7] and in test [13] was “inactive” throughout.
`O=C1Nc2ccc(Cl)cc2C(C#CC2CC2)(C(F)(F)F)O1` (stereo not given): the outcome in test [15], in test [2], in test [6], in test [8], in [9] and in test [10] was inactive. Moreover, the molecule was classed as inactive in [11], in [12], in test [19] and in test [20]. Also, the Potency result in test [1], in test [16], in test [3], in [4], in [5] and in [7] was “inactive” throughout. Moreover, the Potency entry in test [13] was “inactive”.
